Source: PubChem BioAssay (NCI)
This is part of a sample that, as a whole, favours compounds with a hit. Of some 79,000 tested, about 15% had one in any assay. Values without a mark were called inactive. Activity calls are given as the source filed them. Cut-off read from the data, not from the text of the source: active = growth inhibition above about 70%; inactive = the rest.

How the values were obtained:
[1] = NCI Yeast Anticancer Drug Screen. Data for the rad50 strain (AID 155);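 note: 0% = growth of vehicle-only cultures of the same strain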; settings: S. cerevisiae rad50 strain growth inhibition, stronger effect = higher value
Summary of the method: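 Compounds were tested on a yeast strain with an engineered DNA damage repair alteration; the reported value is growth inhibition normalised to vehicle treatment.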

[2] = NCI Yeast Anticancer Drug Screen. Data for the mec2-1 strain (AID 157); settings: S. cerevisiae mec2-1 strain, stronger effect = higher value
Summary of the method: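 Each compound was tested on mec2-1 yeast, a strain altered in DNA damage repair or cell cycle control. Growth inhibition is reported relative to vehicle.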

[3] = NCI Yeast Anticancer Drug Screen. Data for the sgs1 mgt1 strain (AID 161);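 note: 0% = growth of cultures given vehicle only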; settings: S. cerevisiae sgs1 mgt1 strain, stronger effect = higher value
Summary of the method: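 Mutant yeast exposed to compound; growth scored against vehicle-only wells.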

[4] = NCI Yeast Anticancer Drug Screen. Data for the cln2 rad14 strain (AID 165);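 note: 0% = growth equal to vehicle treated cultures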; settings: S. cerevisiae cln2 rad14 strain, stronger effect = higher value
Summary of the method: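 Test compounds were added to cln2 rad14 yeast cultures; inhibition of growth was then determined by comparison with vehicle treatment.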

[5] = NCI Yeast Anticancer Drug Screen. Data for the bub3 strain (AID 167); settings: S. cerevisiae bub3 mutant strain, stronger effect = higher value
Summary of the method: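 Growth of a checkpoint-deficient yeast mutant is measured after compound exposure. Values represent inhibition relative to vehicle.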

[6] = NCI Yeast Anticancer Drug Screen. Data for the mlh1 rad18 strain (AID 175); settings: S. cerevisiae mlh1 rad18 strain growth inhibition, stronger effect = higher value
Summary of the method: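 Inhibition values reflect reduced growth of mutant yeast versus vehicle-treated controls following compound exposure; the mutations affect DNA damage repair.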

[7] = at 5.0 µM (retest, dose inferred, filed as 0.5)
[8] = at 50.0 µM (retest, dose inferred, filed as 5.0)

SMILES | growth inhibition [1, 7] [%] | growth inhibition [1, 8] | growth inhibition ([1]; at 50.0 µM) | growth inhibition [2, 7] [%] | growth inhibition [2, 8] | growth inhibition ([2]; at 50.0 µM) | growth inhibition [3, 7] [%] | growth inhibition [3, 8] | growth inhibition ([3]; at 50.0 µM) | growth inhibition [4, 7] [%] | growth inhibition [4, 8] | growth inhibition ([4]; at 50.0 µM) | growth inhibition [5, 7] | growth inhibition [5, 8] | growth inhibition ([5]; at 50.0 µM) | growth inhibition [6, 7] [%] | growth inhibition [6, 8] | growth inhibition ([6]; at 50.0 µM)
O=C(c1c(F)c(F)c(F)c(F)c1F)N1CCN(C(=O)c2c(F)c(F)c(F)c(F)c2F)C1=S | 0 | 91% (active) | 88.2% (active) | 15 | 81% (active) | 88.7% (active) | 8 | 94% (active) | 90.9% (active) | 8 | 88% (active) | 85.3% (active) | -7% | 86% (active) | 85.3% (active) | 32 | 92% (active) | 91.2% (active)
Cc1n[n+]([O-])c(C)cc1[N+](=O)[O-] | 0 | 50% | 93.7% (active) | 4 | 32% | 44.6% | 17 | 87% (active) | 85.6% (active) | -5 | 42% | 76.5% (active) | -8% | 16% | 65% | 58 | 94% (active) | 92.2% (active)
Oc1ccc(C23CC4CC(CC(C4)C2)C3)cc1 | -148 | -135% | 38.1% | -50 | -38% | -1.75% | -56 | -46% | 2.8% | -56 | -25% | 32.8% | -69% | -66% | -26.4% | -114 | -91% | 2.1%
Cc1n(CC(C)C)c2c([n+]1CC(=O)c1ccc([N+](=O)[O-])cc1)C(=O)c1ccccc1C2=O | 56 | 92% (active) | 88.2% (active) | 25 | 98% (active) | 90.7% (active) | 44 | 98% (active) | 91.3% (active) | 66 | 98% (active) | 89.8% (active) | 84% (active) | 98% (active) | 89.9% (active) | 47 | 96% (active) | 90.2% (active)
